Columns and labels:
Assay in all cases: DAPPL (digital affinity profiling via proximity ligation, sequencing); 10 mM Tris-HCl pH 7.5, 50 mM NaCl, 1 mM DTT, 4% glycerol, room temperature, 30 min; GST-TFs on glutathione beads, 16-mer random dsDNA library, 0.1% formaldehyde crosslink after washing; high values mean tight binding
Details in all cases: protein: recombinant; tags: N-terminal GST; dsDNA, one strand shown
FLI1 = target: T1, FLI1 (Homo sapiens, UniProt Q01543 1-452)
T1 sequence: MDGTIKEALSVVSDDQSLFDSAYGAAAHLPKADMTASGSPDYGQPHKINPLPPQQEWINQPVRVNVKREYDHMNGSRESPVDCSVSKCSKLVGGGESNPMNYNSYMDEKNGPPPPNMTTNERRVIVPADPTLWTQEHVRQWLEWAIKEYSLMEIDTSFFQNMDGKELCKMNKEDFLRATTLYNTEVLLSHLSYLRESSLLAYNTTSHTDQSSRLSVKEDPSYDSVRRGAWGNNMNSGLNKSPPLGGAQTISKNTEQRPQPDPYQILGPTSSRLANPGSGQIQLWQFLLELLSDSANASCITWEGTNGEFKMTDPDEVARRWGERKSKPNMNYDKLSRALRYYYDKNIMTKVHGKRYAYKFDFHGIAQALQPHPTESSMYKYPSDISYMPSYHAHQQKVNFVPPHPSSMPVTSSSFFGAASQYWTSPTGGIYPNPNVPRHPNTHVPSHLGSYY
How it was run: (§1)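 GST fusions of human transcription factors were expressed in yeast and captured with glutathione beads. Once given DNA barcodes and pooled alongside a tag-only sample, they were incubated for 30 min at room temperature with 200 nmole of a random double-stranded 16-mer DNA library in Tris/NaCl/DTT/glycerol buffer, then washed, crosslinked (0.1% formaldehyde), proximity-ligated, PCR-amplified and sequenced on an Illumina NextSeq500. The binding signal of each hexamer is its read frequency for a factor divided by its frequency for the tag-only sample.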

ELK1 = target: T2, ELK1 (Homo sapiens, UniProt P19419 1-428)
T2 sequence: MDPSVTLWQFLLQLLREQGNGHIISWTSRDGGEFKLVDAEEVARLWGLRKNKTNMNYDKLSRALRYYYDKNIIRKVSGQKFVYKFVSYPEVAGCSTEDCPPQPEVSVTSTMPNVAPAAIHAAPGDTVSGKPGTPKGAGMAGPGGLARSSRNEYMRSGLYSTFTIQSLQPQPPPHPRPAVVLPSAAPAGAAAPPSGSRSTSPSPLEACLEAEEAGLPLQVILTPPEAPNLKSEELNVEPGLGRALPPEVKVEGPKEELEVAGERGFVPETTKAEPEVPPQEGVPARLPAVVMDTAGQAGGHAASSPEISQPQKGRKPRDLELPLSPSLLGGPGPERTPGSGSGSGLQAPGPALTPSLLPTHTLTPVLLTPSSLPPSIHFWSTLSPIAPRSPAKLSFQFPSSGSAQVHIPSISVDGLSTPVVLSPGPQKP
How it was run: as §1

GABPA = target: T3, GABPA (Homo sapiens, UniProt Q06546 1-454)
T3 sequence: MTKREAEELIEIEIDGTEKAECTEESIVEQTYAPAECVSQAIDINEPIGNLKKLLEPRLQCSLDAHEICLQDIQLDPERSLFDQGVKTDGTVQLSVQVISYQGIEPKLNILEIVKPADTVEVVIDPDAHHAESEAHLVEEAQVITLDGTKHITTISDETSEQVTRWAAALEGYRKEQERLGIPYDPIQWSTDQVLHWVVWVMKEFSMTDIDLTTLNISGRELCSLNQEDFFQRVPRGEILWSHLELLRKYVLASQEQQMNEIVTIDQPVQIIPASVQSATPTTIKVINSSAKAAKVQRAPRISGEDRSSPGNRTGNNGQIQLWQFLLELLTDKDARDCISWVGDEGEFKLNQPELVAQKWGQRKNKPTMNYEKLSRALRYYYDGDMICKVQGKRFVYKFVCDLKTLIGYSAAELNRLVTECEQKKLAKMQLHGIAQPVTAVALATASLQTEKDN
How it was run: as §1

ERG = target: T4, ERG (Homo sapiens, UniProt P11308 1-479)
T4 sequence: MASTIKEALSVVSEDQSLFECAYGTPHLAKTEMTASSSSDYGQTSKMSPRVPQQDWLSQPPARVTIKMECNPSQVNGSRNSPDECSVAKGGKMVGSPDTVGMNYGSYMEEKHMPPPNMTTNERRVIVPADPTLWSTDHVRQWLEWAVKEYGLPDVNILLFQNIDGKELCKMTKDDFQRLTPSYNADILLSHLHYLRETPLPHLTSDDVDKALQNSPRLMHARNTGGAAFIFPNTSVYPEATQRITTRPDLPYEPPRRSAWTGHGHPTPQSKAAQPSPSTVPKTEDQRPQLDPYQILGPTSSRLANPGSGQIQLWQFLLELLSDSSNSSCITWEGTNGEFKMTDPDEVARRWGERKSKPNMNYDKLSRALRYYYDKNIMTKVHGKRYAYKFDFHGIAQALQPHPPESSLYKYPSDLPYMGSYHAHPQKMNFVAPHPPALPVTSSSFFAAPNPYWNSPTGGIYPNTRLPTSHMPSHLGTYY
How it was run: as §1

ELF1 = ELF1 (Homo sapiens, UniProt P32519 1-619)
How it was run: as §1

EHF = target: T5, EHF (Homo sapiens, UniProt Q9NZC4 1-300)
T5 sequence: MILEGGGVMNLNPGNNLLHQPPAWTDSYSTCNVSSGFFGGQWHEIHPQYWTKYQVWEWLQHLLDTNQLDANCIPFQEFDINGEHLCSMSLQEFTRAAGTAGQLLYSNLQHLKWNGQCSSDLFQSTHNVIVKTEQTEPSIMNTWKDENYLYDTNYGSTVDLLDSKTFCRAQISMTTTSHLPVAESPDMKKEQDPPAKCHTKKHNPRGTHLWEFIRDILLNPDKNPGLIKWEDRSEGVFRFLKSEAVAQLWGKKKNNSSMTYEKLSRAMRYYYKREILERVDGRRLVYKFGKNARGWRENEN
How it was run: as §1

SPI1 = SPI1 (Homo sapiens, UniProt P17947 1-270)
How it was run: as §1

SPIB = SPIB (Homo sapiens, UniProt Q01892 1-262)
How it was run: as §1

ELK3 = target: T6, ELK3 (Homo sapiens, UniProt P41970 1-407)
T6 sequence: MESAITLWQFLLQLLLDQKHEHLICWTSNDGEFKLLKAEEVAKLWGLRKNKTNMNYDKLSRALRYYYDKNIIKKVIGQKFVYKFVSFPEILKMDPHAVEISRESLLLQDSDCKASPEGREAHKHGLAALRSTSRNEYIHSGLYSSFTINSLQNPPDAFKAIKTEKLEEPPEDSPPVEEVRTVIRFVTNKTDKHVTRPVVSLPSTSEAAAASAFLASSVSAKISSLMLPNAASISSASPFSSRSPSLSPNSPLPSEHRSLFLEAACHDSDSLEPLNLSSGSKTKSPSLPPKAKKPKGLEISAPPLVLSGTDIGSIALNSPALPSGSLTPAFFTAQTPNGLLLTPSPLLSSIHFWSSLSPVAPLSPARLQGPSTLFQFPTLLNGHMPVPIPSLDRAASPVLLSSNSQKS
How it was run: as §1

Chain of SPIB (Q01892 whole entry): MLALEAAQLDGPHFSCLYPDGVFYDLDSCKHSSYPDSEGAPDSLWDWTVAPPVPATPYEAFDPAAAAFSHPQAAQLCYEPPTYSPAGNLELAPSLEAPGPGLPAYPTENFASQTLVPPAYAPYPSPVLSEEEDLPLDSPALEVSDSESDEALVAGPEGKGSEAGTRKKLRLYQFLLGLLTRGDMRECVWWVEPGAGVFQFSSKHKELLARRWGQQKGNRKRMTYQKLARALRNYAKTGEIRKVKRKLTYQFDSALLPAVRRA
Chain of ELF1 (P32519 whole entry): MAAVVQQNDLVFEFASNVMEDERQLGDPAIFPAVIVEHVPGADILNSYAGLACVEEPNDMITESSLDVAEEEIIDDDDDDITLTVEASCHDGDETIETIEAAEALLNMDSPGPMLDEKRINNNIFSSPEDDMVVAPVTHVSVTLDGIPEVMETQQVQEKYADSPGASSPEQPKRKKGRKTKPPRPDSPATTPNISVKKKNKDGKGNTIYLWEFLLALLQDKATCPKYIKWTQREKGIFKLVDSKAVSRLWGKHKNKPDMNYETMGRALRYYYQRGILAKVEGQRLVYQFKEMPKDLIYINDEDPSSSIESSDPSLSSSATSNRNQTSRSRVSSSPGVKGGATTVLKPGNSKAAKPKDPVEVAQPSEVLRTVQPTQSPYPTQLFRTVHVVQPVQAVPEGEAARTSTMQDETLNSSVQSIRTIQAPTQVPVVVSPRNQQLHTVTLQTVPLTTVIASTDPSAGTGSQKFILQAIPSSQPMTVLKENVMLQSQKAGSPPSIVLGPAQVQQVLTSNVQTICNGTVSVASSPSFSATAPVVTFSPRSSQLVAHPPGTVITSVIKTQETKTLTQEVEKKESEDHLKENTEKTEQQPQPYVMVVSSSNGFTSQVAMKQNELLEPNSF

Row | Sequence | binding signal (FLI1) | binding signal (ELK1) | binding signal (GABPA) | binding signal (ERG) | binding signal (ELF1) | binding signal (EHF) | binding signal (SPI1) | binding signal (SPIB) | binding signal (ELK3)
1 | ATTTGT | 1.36 fold enrichment (6-mer frequency, TF over GST control) | 1.36 fold enrichment (6-mer frequency, TF over GST control) | 1.34 fold enrichment (6-mer frequency, TF over GST control) | 1.28 fold enrichment (6-mer frequency, TF over GST control) | 1.31 fold enrichment (6-mer frequency, TF over GST control) | 1.3 fold enrichment (6-mer frequency, TF over GST control) | 1.26 fold enrichment (6-mer frequency, TF over GST control) | 1.27 fold enrichment (6-mer frequency, TF over GST control) | 1.24 fold enrichment (6-mer frequency, TF over GST control)
2 | TTCACC | 1.35 fold enrichment (6-mer frequency, TF over GST control) | 1.39 fold enrichment (6-mer frequency, TF over GST control) | 1.34 fold enrichment (6-mer frequency, TF over GST control) | 1.38 fold enrichment (6-mer frequency, TF over GST control) | 1.39 fold enrichment (6-mer frequency, TF over GST control) | 1.19 fold enrichment (6-mer frequency, TF over GST control) | 1.4 fold enrichment (6-mer frequency, TF over GST control) | 1.28 fold enrichment (6-mer frequency, TF over GST control) | 1.32 fold enrichment (6-mer frequency, TF over GST control)
3 | AGTTCC | 2.16 fold enrichment (6-mer frequency, TF over GST control) | 2.17 fold enrichment (6-mer frequency, TF over GST control) | 1.9 fold enrichment (6-mer frequency, TF over GST control) | 2.2 fold enrichment (6-mer frequency, TF over GST control) | 1.95 fold enrichment (6-mer frequency, TF over GST control) | 2.11 fold enrichment (6-mer frequency, TF over GST control) | 2.62 fold enrichment (6-mer frequency, TF over GST control) | 2.36 fold enrichment (6-mer frequency, TF over GST control) | 1.99 fold enrichment (6-mer frequency, TF over GST control)
4 | GAAATG | 1.52 fold enrichment (6-mer frequency, TF over GST control) | 1.61 fold enrichment (6-mer frequency, TF over GST control) | 1.55 fold enrichment (6-mer frequency, TF over GST control) | 1.73 fold enrichment (6-mer frequency, TF over GST control) | 1.54 fold enrichment (6-mer frequency, TF over GST control) | 1.65 fold enrichment (6-mer frequency, TF over GST control) | 1.67 fold enrichment (6-mer frequency, TF over GST control) | 1.6 fold enrichment (6-mer frequency, TF over GST control) | 1.6 fold enrichment (6-mer frequency, TF over GST control)
5 | TAGGCT | 1.22 fold enrichment (6-mer frequency, TF over GST control) | 1.18 fold enrichment (6-mer frequency, TF over GST control) | 1.3 fold enrichment (6-mer frequency, TF over GST control) | 1.23 fold enrichment (6-mer frequency, TF over GST control) | 1.21 fold enrichment (6-mer frequency, TF over GST control) | 1.2 fold enrichment (6-mer frequency, TF over GST control) | 1.19 fold enrichment (6-mer frequency, TF over GST control) | 1.1 fold enrichment (6-mer frequency, TF over GST control) | 1.26 fold enrichment (6-mer frequency, TF over GST control)
6 | TACGTT | 1.29 fold enrichment (6-mer frequency, TF over GST control) | 1.26 fold enrichment (6-mer frequency, TF over GST control) | 1.4 fold enrichment (6-mer frequency, TF over GST control) | 1.31 fold enrichment (6-mer frequency, TF over GST control) | 1.29 fold enrichment (6-mer frequency, TF over GST control) | 1.24 fold enrichment (6-mer frequency, TF over GST control) | 1.25 fold enrichment (6-mer frequency, TF over GST control) | 1.33 fold enrichment (6-mer frequency, TF over GST control) | 1.35 fold enrichment (6-mer frequency, TF over GST control)
7 | TTACGA | 1.21 fold enrichment (6-mer frequency, TF over GST control) | 1.14 fold enrichment (6-mer frequency, TF over GST control) | 1.18 fold enrichment (6-mer frequency, TF over GST control) | 1.06 fold enrichment (6-mer frequency, TF over GST control) | 1.14 fold enrichment (6-mer frequency, TF over GST control) | 1.07 fold enrichment (6-mer frequency, TF over GST control) | 1.09 fold enrichment (6-mer frequency, TF over GST control) | 1.07 fold enrichment (6-mer frequency, TF over GST control) | 1.09 fold enrichment (6-mer frequency, TF over GST control)
